Measurements as given in PubChem BioAssay (Tox21).
Records with an inconclusive call do not appear. Where a call stands in place of a potency, no number is given. Activity calls are given as the source filed them. Calls come from the whole dose curve; as a rule, active = well fitted inhibition curve with a large enough effect in the repeat runs; inconclusive = weak or mixed curves; inactive = no such curve, though single readings can be large or run the other way.

Biological target: Cytochrome P450 3A4 (Homo sapiens) (UniProt P08684)
Assay: Cytochrome P450 Family 3 Subfamily A Member 4 (CYP3A4) small molecule antagonists: luciferase reporter qHTS assay (AID 1671201); note: nearly all actives have a fitted effect of over 50% in size
Details: P450-Glo CYP3A4 enzyme, luciferin luminescence, 1 h; series mostly up to 115 µM
Procedure, shortened: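 Inhibition of CYP3A4 is measured as loss of light: the enzyme converts a proluciferin substrate to luciferin, detected luminescently. Reaction ran 1 h at room temperature with NADPH regeneration after a 10 min compound preincubation.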
Potency is the fitted concentration of half-maximal effect.

Cytochrome P450 3A4 (Homo sapiens), sequence (P08684 whole entry, looked up): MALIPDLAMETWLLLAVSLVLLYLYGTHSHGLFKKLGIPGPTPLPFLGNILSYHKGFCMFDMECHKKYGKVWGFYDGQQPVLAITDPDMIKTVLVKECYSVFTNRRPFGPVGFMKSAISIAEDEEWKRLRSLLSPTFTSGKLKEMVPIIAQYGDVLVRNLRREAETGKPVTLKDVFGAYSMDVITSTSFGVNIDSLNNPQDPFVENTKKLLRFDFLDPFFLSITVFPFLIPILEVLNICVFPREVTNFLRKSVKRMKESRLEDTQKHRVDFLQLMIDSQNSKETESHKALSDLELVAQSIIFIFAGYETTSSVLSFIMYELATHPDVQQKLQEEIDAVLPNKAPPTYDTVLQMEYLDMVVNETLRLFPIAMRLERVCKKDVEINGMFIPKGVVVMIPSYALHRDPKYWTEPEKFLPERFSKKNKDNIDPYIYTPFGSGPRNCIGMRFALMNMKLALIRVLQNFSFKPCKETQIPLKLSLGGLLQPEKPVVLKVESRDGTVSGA

Row | Structure (SMILES) | Potency
1 | O=c1[nH]c2cc(C(F)(F)F)c(N3CCOCC3)cc2n(CP(=O)(O)O)c1=O | inactive
2 | CSSc1ccoc1C | inactive
3 | Cc1cccc(C)c1NC(=O)c1cc(S(N)(=O)=O)c(Cl)cc1O | inactive
4 | CC(CO)(CO)C(=O)O | inactive
5 | CC1CCC(C(C)CS)CC1S (centres undefined) | 31.7 µM (active)
6 | CC(C)(C)NCC(O)COc1cccc2c1C[C@H](O)[C@H](O)C2 (some centres undefined) | inactive
7 | CNS(=O)(=O)c1cc(C(=O)N2CCC(CCN3C4CCC3CC(n3c(C)nc5ccccc53)C4)(c3cccc(F)c3)CC2)c(Cl)cc1F (centres undefined) | inactive
8 | CCN(CC)c1ccc(C(=C2C=CC(=[N+](CC)CC)C=C2)c2ccc(S(=O)(=O)O)cc2S(=O)(=O)[O-])cc1 | 8.94 µM (active)
9 | FC(F)(F)C(F)(F)C(F)(F)C(F)(F)CCI | inactive
10 | Cc1ccc(S(=O)(=O)NC(=O)NC2CCCCC2)cc1 | inactive
11 | CC(C)c1ccc(C#N)cc1 | inactive
12 | O=C(c1ccccc1)c1ccc(O)cc1 | inactive
13 | CCN(CC)C(=O)N1CCN(C)CC1 | inactive
14 | O=[N+]([O-])c1ccc2ncccc2c1 | inactive
15 | CCC(=O)OCc1ccc(OC)cc1 | inactive
16 | ClC1=C(Cl)C1(Cl)Cl | inactive
17 | O=C(O)c1cccc(Oc2ccccc2)c1 | inactive
18 | CCOC(=O)c1ccc(NC(=O)CN2CCCCC2)cc1 | inactive
19 | [Cl][Nd]([Cl])[Cl] | inactive
20 | CCN(CC)CCOC(=O)C(c1ccccc1)c1ccccc1 | inactive
21 | C[C@@H]1[C@H](O)[C@@H](C)/C=C/C=C\C=C\C=C\C=C\C=C\C=C\[C@H](O[C@@H]2O[C@H](C)[C@@H](O)[C@H](N)[C@@H]2O)C[C@@H]2O[C@](O)(C[C@@H](O)C[C@@H](O)[C@H](O)CC[C@@H](O)C[C@@H](O)CC(=O)O[C@H]1C)C[C@H](O)[C@H]2C(=O)O (stereo in doubt) | inactive
22 | Cc1ccc(N(CCO)CCO)cc1 | inactive
23 | CCCCCCCC(=O)OCCCCCC | inactive
24 | CC[C@H]1OC(=O)[C@H](C)[C@@H](O[C@H]2C[C@@](C)(OC)[C@@H](O)[C@H](C)O2)[C@H](C)[C@@H](O[C@@H]2O[C@H](C)C[C@H](N(C)C)[C@H]2O)[C@](C)(O)C[C@@H](C)C(=O)[C@H](C)[C@@H](O)[C@]1(C)O | 3.45 µM (active)
25 | O[C@@H](CNC[C@H](O)[C@H]1CCc2cc(F)ccc2O1)[C@@H]1CCc2cc(F)ccc2O1 | inactive
26 | CC(=O)OCC(=O)[C@@]1(OC(C)=O)[C@@H](C)C[C@H]2[C@@H]3C[C@H](F)C4=CC(=O)C=C[C@]4(C)[C@@]3(F)[C@@H](O)C[C@@]21C | inactive
27 | CC(CCc1ccc(O)cc1)NCCc1ccc(O)c(O)c1 (centres undefined) | inactive
28 | SCCc1cnccn1 | inactive
29 | CCCCCCCCCCCCCOS(=O)(=O)O | inactive
